This is a sample that favours compounds with a hit; in the whole collection about 19% have one here.
DT40 TDP1 CPT – qHTS for Inhibitors of human tyrosyl-DNA phosphodiesterase 1 (TDP1): qHTS in cells in presence of CPT | chicken DT40 Tdp1-/-;hTDP1 cells + 20 nM CPT, ATP luminescence, 48 h | Potency, µM (highest dose often 46.2 µM), actives largely listed as inhibitors | actives 12% (n = 420,000) | AID 686979, 2013; also: nearly all actives have a fitted effect of over 55% in size
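Chicken DT40 Tdp1-/- cells stably complemented with human TDP1 were seeded at 400 cells/well in medium containing 20 nM camptothecin, exposed to pin-transferred compounds, and grown at 37 °C for at least 48 hr. Viability was read as ATP luminescence.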
HepG2 viability – qHTS for Inhibitors of TGF-b: Cytotox Counterscreen | HepG2 CAGA-GFP viability, ATP luminescence, 18 h | Potency, µM (series often up to 46.1 µM), hits mostly cytotoxic | AID 588856, 2011 | actives 0.76% (n = 410,000)
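HepG2 CAGA-GFP cells (1000/well, DMEM with 1% FBS) received compound, then TGF-beta at 500 pg/mL final, and were incubated 18 hours at 37 degrees C. Viability was read by CellTiter-Glo luminescence. Media-only wells were set as complete cell-killing and DMSO as no toxicity.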
TDP1 cell noCPT – qHTS for Inhibitors of human tyrosyl-DNA phosphodiesterase 1 (TDP1): qHTS in cells in absence of CPT | DT40 Tdp1-/- hTDP1 cells, no CPT, ATP luminescence, 48 h | Potency, µM (highest dose often 46.2 µM), hits mostly inhibitors | actives 15% (n = 420,000) | AID 686978, 2013; also: nearly all actives have a fitted effect of over 55% in size
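A cellular qHTS used chicken DT40 cells lacking endogenous Tdp1 but carrying stably transfected human TDP1. Compounds were applied without camptothecin, and cell growth kinetics were judged by ATP-dependent luminescence after ≥48 hr.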
TGFb inhibitor – qHTS for Inhibitors of TGF-b; Potency, µM (highest dose often 46.1 µM), most hits filed as inhibitors; HepG2 CAGA-GFP TGF-b/SMAD3 reporter, GFP fluorescence, 18 h; TGF-beta stimulated, 500 pg/mL final; actives 1.2% (n = 410,000); also: nearly all actives have a fitted effect of over 65% in size
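Inhibition was scored as loss of TGF-beta-induced (500 pg/mL final, 18 hours, 37 degrees C) GFP in HEPG2 cells carrying a CAGA-GFP reporter, in DMEM with 1% FBS. Well GFP was summed per cell; Activity was normalised to unstimulated and stimulated DMSO wells, then concentration-response fitting.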
TDP1 block – qHTS Assay for Inhibitors of Tyrosyl-DNA Phosphodiesterase (TDP1); Tyrosyl-DNA phosphodiesterase 1 (Homo sapiens), Q9NUW8; recombinant TDP1, AlphaScreen DNA substrate cleavage; Potency, µM (doses to about 130 µM), hits mostly inhibitors; actives 0.28% (n = 350,000); AID 485290, 2010; also: nearly all actives have a fitted effect of over 40% in size
Target sequence (Q9NUW8 whole entry, looked up): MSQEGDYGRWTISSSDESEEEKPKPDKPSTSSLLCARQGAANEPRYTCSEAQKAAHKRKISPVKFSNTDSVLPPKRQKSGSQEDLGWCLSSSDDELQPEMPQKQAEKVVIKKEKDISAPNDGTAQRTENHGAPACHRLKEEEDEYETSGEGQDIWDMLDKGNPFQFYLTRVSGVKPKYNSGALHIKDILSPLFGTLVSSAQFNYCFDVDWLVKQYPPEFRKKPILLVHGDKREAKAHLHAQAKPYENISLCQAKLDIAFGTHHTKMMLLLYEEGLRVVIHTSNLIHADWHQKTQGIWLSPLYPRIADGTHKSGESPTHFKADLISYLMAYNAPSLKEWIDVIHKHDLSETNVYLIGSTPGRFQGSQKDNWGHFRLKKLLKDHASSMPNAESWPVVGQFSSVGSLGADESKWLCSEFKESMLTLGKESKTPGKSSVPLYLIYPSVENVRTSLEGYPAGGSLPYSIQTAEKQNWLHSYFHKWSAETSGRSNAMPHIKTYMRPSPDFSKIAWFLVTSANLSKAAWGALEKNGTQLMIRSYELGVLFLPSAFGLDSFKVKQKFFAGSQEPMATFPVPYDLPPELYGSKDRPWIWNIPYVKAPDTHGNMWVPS
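Tdp1 1 nM final; 15 min RT w/ cpd; substrate 15 nM, 5 min; beads 10 ug/ml, 10 min; AlphaScreen read. Neg ctrl: no enzyme.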
IL1B secr inh – qHTS for Inhibitors of Inflammasome Signaling: IL-1-beta AlphaLISA Primary Screen; THP-1 LPS/ATP IL-1B secretion, AlphaLISA, 16 h; active compounds read low; activity change, % at 57.5 µM; actives 4.7% (n = 360,000); in the data active = activity change below about -50%; inconclusive = mostly about -30% to -49%
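THP-1 cells pretreated 1 hr with compounds (up to 57.5 uM final), then stimulated with LPS (250 ng/mL final) plus ATP (1.25 mM final); secreted IL-1B measured by AlphaLISA after 16 hr, decreased signal indicating inhibition.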
A number is an active result; . = inactive; ? = inconclusive; / = not tested or not shown; [ ] = another dose, or the depositor's remark. Unless noted, calls follow the shape of the dose curve; as a rule, active = well fitted curve in the direction sought with a large enough effect; inconclusive = small, poorly fitted or top-dose-only effect, or another doubt; inactive = no such curve, though single readings can be large; an effect the other way counts as inactive or inconclusive.

SMILES	DT40 TDP1 CPT	HepG2 viability	TDP1 cell noCPT	TGFb inhibitor	TDP1 block	IL1B secr inh
O=C(C1CCCN(S(=O)(=O)c2cccc3nsnc23)C1)N1CCN(c2ccccc2)CC1 (stereo not drawn)	16µM	.	21µM	?	.	/
COC1=CC(=O)C=C(OC)C1=O	0.651µM	.	0.82µM	?	.	-107.3
Clc1ccc(N2CCN(c3ncnc4c3oc3ccccc34)CC2)cc1	21µM	.	14µM	.	.	.
O=S(=O)(c1cccc(F)c1)N1CCC(Oc2ccc(-n3cnnn3)cc2)CC1	16.4µM	.	14.6µM	.	.	/
Cc1o[nH]c(=O)c1CC[C@H](N)C(=O)O	.	/	.	/	.	/
COc1cc2nc(N3CCNCC3)nc(N)c2cc1OC	.	.	.	?	.	.
Cc1cc(C)c(NC(=O)Cn2c(=O)n(Cc3ccco3)c(=O)c3ccc(C(=O)NC4CCCC4)cc32)c(C)c1	?	.	?	.	.	/
COCCOc1ccc(C(F)(F)F)cc1NC(=O)c1ccc(F)cc1	.	.	.	.	.	.
CCCCNC(=O)C(NC(=O)Cc1cc(C(F)(F)F)cc(C(F)(F)F)c1)C(=O)c1ccccc1 (stereo not drawn)	29µM	/	?	/	/	.
CCn1cc(C(=O)NCCc2ccc(C)cc2)c(=O)c2cc(S(=O)(=O)N3CCc4ccccc4C3)ccc21	?	.	?	?	.	/
CCCCCC(=O)N1c2ccccc2C(C)(c2ccccc2)CC1(C)C (stereo not drawn)	?	.	?	?	.	/
COc1ccccc1C(=O)N1[C@@H](C(C)C)COc2cc(Br)ccc2S1(=O)=O	?	.	16.4µM	?	/	.
CC(=O)SC1CC2=CC(=O)CCC2(C)C2CCC3(C)C(CCC34CCC(=O)O4)C12 (stereo not drawn)	?	.	?	.	.	?
O=C(NC1CC1)c1cc(-c2ccc(Br)cc2)nc2ccccc12	?	.	15µM	.	.	.
CCc1c(C)nc2c(-c3ccccc3)c(-c3ccccc3)[nH]n2c1=O	2.3µM	.	2.1µM	.	/	.
O=C(NCCCO)c1c(O)c2cccc3c2n(c1=O)CCC3	?	.	.	.	/	.
COc1ccccc1-c1ncn(Cc2cccc(-c3ccccc3)c2)c1-c1cc(C)cc(C)c1	?	/	14.6µM	/	/	/
CC(=O)Oc1ccc(N(C(C)=O)S(=O)(=O)c2ccc(C)cc2C)c2ccccc12	23µM	.	?	?	/	.
COCCNC(=O)CSc1nc2ccccc2c(=O)n1-c1cccc(OC)c1	.	.	.	?	.	.
COc1cccc(-c2cnc3c(NC(C)=O)cc(-c4ccncc4)cn23)c1	?	.	16.4µM	.	/	.
CCCCN(C)c1c(C)nc2ccc(C(=O)NCCOc3ccc(OC)cc3)cn12	13µM	.	18.4µM	.	/	.
CCOC(=O)[C@]12CCCC=C1N(Cc1cccc3ccccc13)C(=O)[C@H](CC(=O)NCc1ccccc1)C2	?	/	23µM	/	/	.
COC(=O)C1CCN(c2nc3ccccc3nc2C(C#N)C(=O)OCC(C)C)CC1 (stereo not drawn)	23µM	.	12µM	.	.	.
O=C(COc1cc(Cl)ccc1Cl)N1CCNC1=O	.	.	.	.	.	.
COc1ccc(OC)c(CNC(=O)C2CCN(S(=O)(=O)c3ccc4[nH]c(=O)oc4c3)CC2)c1	.	.	.	.	.	/
SMILES	DT40 TDP1 CPT	HepG2 viability	TDP1 cell noCPT	TGFb inhibitor	TDP1 block	IL1B secr inh
COc1cc(OC)cc(C(=O)N2CC(=O)Nc3ccccc32)c1	1.5µM	.	1.3µM	.	.	.
Cc1cc(C)n(CCC(=O)N/N=C/c2ccc(Cl)c([N+](=O)[O-])c2)n1	.	.	.	.	.	-90
CC(NC(=O)Cn1ccc2cc(S(=O)(=O)N3CCCCCC3)ccc21)c1ccccc1 (stereo not drawn)	?	.	18µM	.	.	/
Cc1cc(-c2ccccc2)cc(-c2ccccc2)[n+]1C	10.3µM	.	8.2µM	.	.	.
CSc1ccc(Cn2c(C)c(C(=O)NCc3ccc(Cl)c(Cl)c3)sc2=O)cc1	?	.	?	?	/	-58
CCOC(=O)CN(Cc1ccccc1)C(C(=O)NC1CCCCC1)c1ccc(C)cc1 (stereo not drawn)	?	.	?	.	.	/
CN(C)C(=O)CCC(=O)NCC1Cc2cccc(-c3ccccc3C(F)(F)F)c2O1 (stereo not drawn)	?	/	.	/	/	/
O=C(CBr)c1ccc(Oc2ccc(C(=O)C[n+]3ccccc3Cl)cc2)cc1	?	.	?	?	/	/
Cc1c(C(=O)N2CCCC2)oc2c1-c1nn(CC(=O)NCc3cccc(Br)c3)cc1CC2	?	.	?	.	.	/
O=C1c2ccccc2OC2(C=Cc3ccccc3O2)N1Cc1ccccc1 (stereo not drawn)	4.61µM	.	18.4µM	.	.	.
Cc1ccccc1Cn1c(SCc2ccc(C(=O)NCc3cccs3)cc2)nc2ccncc21	20.6µM	.	18.4µM	?	.	/
O=C(c1ccco1)N1CCC2(CCCN(Cc3ccccc3)C2)CC1	.	/	?	/	/	/
CCOc1ccc(NC(=O)CC2C(=O)N(c3ccccc3)C(=O)N2CCc2sccc2C)cc1 (stereo not drawn)	14.6µM	.	18.4µM	?	.	/
Nc1ccn(Cc2ccccc2)n1	.	.	.	.	.	.
COc1cccc(-c2nc(S(=O)(=O)c3ccccc3)c(NCc3ccccc3)o2)c1	?	.	?	.	/	/
Cc1cc(C(=O)N2CCN(c3ccccc3Cl)CC2)c(C)o1	21µM	.	12µM	.	.	?
Cc1nnc2nc(-c3ccccc3)nc(-c3ccccc3)n12	?	.	15µM	.	/	.
COc1ccccc1OCCCN1C(=O)C(=O)c2cccc(C)c21	4.6µM	.	1.5µM	?	.	.
Cc1cc(C)c(OCC(=O)OCC(=O)NC2CCC(C)CC2)c(C)c1 (stereo not drawn)	.	.	.	.	.	.
O=C(NC1=NCCS1)c1cc(-c2ccc(F)cc2)nc2ccccc12	?	.	?	.	.	-73
O=C(Oc1ccccc1)N1CCC[C@@]2(CCN(c3ccccn3)C2)C1	.	/	.	/	/	/
COC(=O)[C@@]1(Cc2ccc(F)cc2)[C@H]2c3cc(C(=O)N4CCCC4)n(CCSCCO)c3C[C@H]2CN1C(=O)c1ccccc1	?	/	?	/	.	?
COc1ccc(CCNC(=O)Cn2c(=O)c3cccn3c3ccc(F)cc32)cc1OC	.	.	?	?	.	/
N#Cc1ccc(OCC(=O)N2CCN(S(=O)(=O)c3ccc(Cl)s3)CC2)cc1	16µM	.	?	?	.	?
